Results filed as inconclusive are left out. Activity calls are given as the source filed them. Unless noted, calls come from the whole dose curve; as a rule, active = well fitted curve in the direction sought with a large enough effect in the repeat runs; inconclusive = weak or mixed curves; inactive = no such curve, though single readings can be large; an effect the other way counts as inactive or inconclusive.
Legend:
[1] = qHTS assay to identify small molecule antagonists of the glucocorticoid receptor (GR) signaling pathway - cell viability counter screen (AID 720693); note: nearly all actives have a fitted effect of over 55% in size
[2] = qHTS assay for identifying genotoxic compounds that show differential cytotoxicity against isogenic chicken DT40 cell lines with known DNA damage response pathways - wild type cell line (AID 743012); note: nearly all actives have a fitted effect of over 60% in size; note: potency is the fitted concentration of half-maximal effect
How it was run: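 Viability by ATP luminescence (CellTiter-Glo, 30 min RT) after 40 h compound treatment at 37 C/5% CO2, using 300 parental DNA repair-proficient DT40 cells per well.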

[3] = qHTS assay for identifying genotoxic compounds that show differential cytotoxicity against isogenic chicken DT40 cell lines with known DNA damage response pathways - Rad54/Ku70 mutant cell line (AID 743015); note: nearly all actives have a fitted effect of over 60% in size; note: potency is the fitted concentration of half-maximal effect
[4] = qHTS assay to identify small molecule antagonists of the androgen receptor (AR) signaling pathway - cell viability counter screen (AID 743033; note: nearly all actives have a fitted effect of over 45% in size)
[5] = qHTS assay to identify small molecule antagonists of the androgen receptor (AR) signaling pathway using the MDA cell line - cell viability counter screen (AID 743041; note: nearly all actives have a fitted effect of over 45% in size)
How it was run: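 Using the breast carcinoma line MDA-kb2 AR-luc, test chemicals were co-incubated with R1881 for 16 h; CellTiter-Fluor reagent, added at 15.5 h, provided a fluorescence measure of live cells.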

[6] = qHTS assay to identify small molecule antagonists of the thyroid receptor (TR) signaling pathway - cell viability counter screen (AID 743064); note: nearly all actives have a fitted effect of over 50% in size
How it was run: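 GH3.TRE-Luc rat pituitary cells dosed after 4 hr plating, co-stimulated with T3 at 1 nM final, incubated 23.5 h at 37 C. Viability measured in the same wells by CellTiter-Fluor fluorescence after 30 min further at 37 C.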

[7] = qHTS assay to identify small molecule antagonists of the thyroid receptor (TR) signaling pathway (AID 743065); note: series mostly up to about 70 µM; nearly all actives have a fitted effect of over 55% in size
How it was run: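 Antagonism measured as loss of luciferase signal in GH3 cells stably carrying a TRE-luciferase reporter, co-treated with compound and T3 (1 nM final) for 23.5 h at 37 C. Viability was read in the same well by CellTiter-Fluor.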

[8] = system: thyroid hormone receptor (rat, GH3 cells); test: qHTS assay to identify small molecule agonists of the thyroid receptor (TR) signaling pathway (AID 743066; calls by dose curve)
[9] = qHTS assay to identify small molecule antagonists of the estrogen receptor alpha (ER-alpha) signaling pathway - cell viability counter screen (AID 743074; calls by dose curve; note: nearly all actives have a fitted effect of over 45% in size)
[10] = qHTS assay to identify small molecule antagonists of the estrogen receptor alpha (ER-alpha) signaling pathway using the BG1 cell line - cell viability counter screen (AID 743081);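 note: compound given together with 17beta-estradiol as the ER stimulus; series mostly up to about 70 µM; nearly all actives have a fitted effect of over 45% in size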
[11] = target: Estrogen receptor (Homo sapiens) (UniProt P03372); test: qHTS assay to identify small molecule agonists of the estrogen receptor alpha (ER-alpha) signaling pathway (AID 743075; calls by dose curve)
[12] = target: Aromatase (Homo sapiens) (UniProt P11511); test: qHTS assay to identify aromatase inhibitors (AID 743083); note: series mostly up to about 70 µM; nearly all actives have a fitted effect of over 55% in size
[13] = target: Estrogen receptor (Homo sapiens) (UniProt P03372); test: qHTS assay to identify small molecule antagonists of the estrogen receptor alpha (ER-alpha) signaling pathway (AID 743069; active = well fitted curve in the direction sought with a large enough effect in the signal ratio in the repeat runs, not every such curve was filed as active; the % refers to the signal ratio)
How it was run: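 Fluorescence intensity from a beta-lactamase FRET substrate served as the read-out. Cells: HEK293 with stably integrated ER-alpha-UAS-bla reporter. Agonist 17beta-estradiol was co-added with compounds; incubation 18 hr at 37C, substrate 2 hr at room temperature.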

[14] = target: Estrogen receptor (Homo sapiens) (UniProt P03372); test: qHTS assay to identify small molecule agonists of the estrogen receptor alpha (ER-alpha) signaling pathway using the BG1 cell line (AID 743079); note: nearly all actives have a fitted effect of over 20% in size
[15] = qHTS assay to identify small molecule antagonists of the estrogen receptor alpha (ER-alpha) signaling pathway using the BG1 cell line (AID 743080; calls by dose curve;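 note: BG1 cells stimulated with 17beta-estradiol alongside compound; series mostly up to about 70 µM; nearly all actives have a fitted effect of over 25% in size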)
How it was run: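 Readout is ONE-Glo luminescence, taken 30 min at room temperature after reagent addition, preceded by a CellTiter-Fluor viability read; BG1-Luc-4E2 cells had received compound and 17beta-estradiol for 21.5 h at 37 C.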

[16] = qHTS assay to identify aromatase inhibitors - cell viability counter screen (AID 743084);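 note: cells stimulated with testosterone during compound exposure; nearly all actives have a fitted effect of over 55% in size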
[17] = qHTS assay for identifying genotoxic compounds that show differential cytotoxicity against isogenic chicken DT40 cell lines with known DNA damage response pathways - Rev3 mutant cell line (AID 743014); note: nearly all actives have a fitted effect of over 55% in size
[18] = target: Androgen receptor (Homo sapiens) (UniProt P10275); test: qHTS assay to identify small molecule agonists of the androgen receptor (AR) signaling pathway (AID 743036; active = well fitted activation curve with a large enough effect in the signal ratio in the repeat runs, with a control signal flat, not every such curve was filed as active; the % refers to the signal ratio)
How it was run: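 AR-UAS-bla HEK293 cells, plated 4 h before dosing, were treated with compound for 16 h at 37C. beta-Lactamase reporter read after 2 h with LiveBLAzer B/G FRET substrate at room temperature.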

[19] = target: Androgen receptor (Homo sapiens) (UniProt P10275); test: qHTS assay to identify small molecule agonists of the androgen receptor (AR) signaling pathway using the MDA cell line (AID 743040; note: nearly all actives have a fitted effect of over 20% in size)
How it was run: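 Stable MMTV-luciferase reporter in MDA-kb2 cells; note the promoter carries GR as well as AR response elements. 16 h compound treatment, 37C, 0% CO2; ONE-Glo luminescence endpoint.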

[20] = target: Androgen receptor (Homo sapiens) (UniProt P10275); test: qHTS assay to identify small molecule antagonists of the androgen receptor (AR) signaling pathway using the MDA cell line (AID 743042; note: nearly all actives have a fitted effect of over 55% in size)
How it was run: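 Antagonist mode: compounds plus R1881 agonist added to MDA-kb2 AR-luc cells, incubated 16 h at 37C. Luciferase reporter luminescence quantified, with multiplexed CellTiter-Fluor readout for cell viability.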
% is set by controls: 0 for no effect and ±100 for the full control effect.

Chain of Estrogen receptor (Homo sapiens) (P03372 whole entry, looked up): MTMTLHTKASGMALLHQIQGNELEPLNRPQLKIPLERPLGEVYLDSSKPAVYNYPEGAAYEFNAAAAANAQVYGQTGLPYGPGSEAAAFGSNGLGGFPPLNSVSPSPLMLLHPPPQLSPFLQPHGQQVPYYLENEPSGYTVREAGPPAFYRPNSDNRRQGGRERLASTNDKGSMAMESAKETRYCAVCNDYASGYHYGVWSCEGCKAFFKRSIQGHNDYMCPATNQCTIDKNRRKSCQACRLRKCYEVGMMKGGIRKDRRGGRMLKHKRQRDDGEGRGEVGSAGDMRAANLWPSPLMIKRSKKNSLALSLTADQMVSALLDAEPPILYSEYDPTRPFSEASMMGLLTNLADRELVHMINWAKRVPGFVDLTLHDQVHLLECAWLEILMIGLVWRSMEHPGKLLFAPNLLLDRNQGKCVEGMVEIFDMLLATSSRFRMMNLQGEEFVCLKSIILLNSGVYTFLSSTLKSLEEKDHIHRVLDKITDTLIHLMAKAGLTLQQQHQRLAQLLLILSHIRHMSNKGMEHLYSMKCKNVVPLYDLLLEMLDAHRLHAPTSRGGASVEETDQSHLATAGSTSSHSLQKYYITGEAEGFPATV
Chain of Androgen receptor (Homo sapiens) (P10275 whole entry, looked up): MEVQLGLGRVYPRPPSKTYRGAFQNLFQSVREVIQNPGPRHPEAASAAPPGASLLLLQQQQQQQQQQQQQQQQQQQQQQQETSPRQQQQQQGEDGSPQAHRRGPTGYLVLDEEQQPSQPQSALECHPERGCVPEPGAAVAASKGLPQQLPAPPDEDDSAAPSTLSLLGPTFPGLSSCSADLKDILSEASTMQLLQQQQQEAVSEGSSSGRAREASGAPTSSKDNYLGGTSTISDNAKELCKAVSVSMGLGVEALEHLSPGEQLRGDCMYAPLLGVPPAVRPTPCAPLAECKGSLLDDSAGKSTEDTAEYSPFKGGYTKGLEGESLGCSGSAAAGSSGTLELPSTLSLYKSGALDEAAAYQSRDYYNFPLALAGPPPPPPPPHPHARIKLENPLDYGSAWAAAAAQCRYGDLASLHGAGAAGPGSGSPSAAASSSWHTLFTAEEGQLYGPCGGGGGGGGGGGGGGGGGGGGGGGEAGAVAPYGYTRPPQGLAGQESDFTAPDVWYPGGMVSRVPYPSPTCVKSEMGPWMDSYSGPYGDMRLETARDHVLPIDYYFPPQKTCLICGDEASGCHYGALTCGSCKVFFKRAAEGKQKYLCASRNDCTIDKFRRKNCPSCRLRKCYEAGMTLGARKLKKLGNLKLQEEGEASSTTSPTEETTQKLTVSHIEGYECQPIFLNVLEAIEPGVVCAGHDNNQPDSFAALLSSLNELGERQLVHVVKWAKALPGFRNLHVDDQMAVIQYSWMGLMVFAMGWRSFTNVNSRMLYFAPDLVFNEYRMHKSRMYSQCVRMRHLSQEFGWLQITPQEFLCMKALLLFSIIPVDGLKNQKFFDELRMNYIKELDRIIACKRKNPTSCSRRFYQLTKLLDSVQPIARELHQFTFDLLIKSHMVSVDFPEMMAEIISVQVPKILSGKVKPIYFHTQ
Chain of Aromatase (Homo sapiens) (P11511 whole entry, looked up): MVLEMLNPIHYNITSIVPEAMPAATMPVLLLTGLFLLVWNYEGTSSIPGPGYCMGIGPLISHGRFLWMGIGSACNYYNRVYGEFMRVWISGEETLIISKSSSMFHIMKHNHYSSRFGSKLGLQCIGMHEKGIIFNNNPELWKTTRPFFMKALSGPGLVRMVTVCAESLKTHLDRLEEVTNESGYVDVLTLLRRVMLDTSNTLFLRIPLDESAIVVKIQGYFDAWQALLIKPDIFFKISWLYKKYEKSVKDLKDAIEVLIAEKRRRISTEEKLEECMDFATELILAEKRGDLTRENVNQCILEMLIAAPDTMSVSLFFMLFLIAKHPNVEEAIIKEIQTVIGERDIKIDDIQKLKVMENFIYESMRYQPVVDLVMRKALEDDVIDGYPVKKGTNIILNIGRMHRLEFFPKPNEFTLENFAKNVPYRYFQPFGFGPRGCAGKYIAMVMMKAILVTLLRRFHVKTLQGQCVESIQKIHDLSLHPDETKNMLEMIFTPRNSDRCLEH

CCCCCCC(O)CCCCCCCCCCC(=O)OC (stereo unspecified)
active: Potency [3] 68.6 µM
inactive: Potency [1] | Potency [2] | Potency [4] | Potency [5] | Potency [6] | Potency [7] | Potency [8] | Potency [9] | Potency [10]

COc1ccc(-c2cc(=S)ss2)cc1
inactive: Potency [1] | Potency [6] | Potency [8] | Potency [9] | Potency [11] | Potency [10] | Potency [12]
active: Potency [2] 26.6 µM

CC1=CC[C@@H]2C[C@H]1C2(C)C
inactive: Potency [1] | Potency [2] | Potency [4] | Potency [5] | Potency [7] | activation [8] 0.116% [at 18 µM] | activity, negative = inhibition [13] 12.8% [at 15 µM] | activity, negative = cytotoxicity [9] -16.5% [at 15 µM] | activation [11] -0.944% [at 14.9 µM] | Potency [14] | Potency [15] | Potency [10] | Potency [12] | Potency [16]

CC(C)CC(O)CC(C)C
inactive: Potency [1] | Potency [2] | Potency [3] | Potency [4] | Potency [6] | Potency [7] | Potency [8] | Potency [13] | Potency [9] | Potency [11] | Potency [14] | Potency [15] | Potency [10] | Potency [12] | Potency [16]

O=C(C(=O)c1ccco1)c1ccco1
inactive: Potency [1] | Potency [17] | Potency [3] | Potency [4] | outcome [18] | Potency [19] | Potency [5] | Potency [20] | Potency [6] | Potency [7] | Potency [8] | Potency [13] | Potency [9] | Potency [11] | Potency [14] | Potency [15] | Potency [10] | Potency [12] | Potency [16]

— PubChem BioAssay (Tox21)
